# In PubChem BioAssay (NCI):
# Compounds without any hit were thinned out: in the full panel of roughly 83,000, 20% have a hit.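 48-hour exposure, single concentration, 96-well plates; percent growth endpoint where 0 means no net growth. Active: below 10.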 A number with no mark means an inactive call. The source made the active and inactive calls.
# Tested on: MDA-MB-435 melanoma
# Assay: NCI-60 one-dose screen, 48 h (100 = growth as untreated, 0 = no growth, -100 = all killed)
# Conditions: 10 µM unless noted
# Description: Growth inhibition of the MDA-MB-435 human Melanoma tumor cell line is measured as a screen for anti-cancer activity. Cells are grown in 96 well plates and exposed to the test compound for 48 hours. Compounds are tested at a single concentration, which is 10^-5 M for most compounds. The reported endpoint is percent growth (GI% or GIPRCNT), where numbers from 0 - 100% represent growth inhibition, and numbers from -100% - 0 represent cell death. For example, a value of 40 represents 60% growth inhibition. A value of 0 means no net growth occurred over the course of the experiment. A value of -40 indicates 40% of cells at the beginning of the experiment died by the end of the experiment. A value of -100 means all cells are dead at the end of the experiment.
# NCI-60 Human Tumor Cell Lines Screen was performed using the standard one-dose NCI protocol, which is described in more detail at https://dtp.cancer.gov/discovery_development/nci-60/default.htm.
# Compounds with GIPRCNT values below 10 were considered active. Activity score was based on GIPRCNT using the following formula: […]
# Score is 0 for GIPRCNT values of 100 or above, 50 for GIPRCNT values of 0, and 100 for GIPRCNT values of -100.
row,Compound,growth
1,COc1ccc(/C=C2/CCc3cc4ccc(OC)cc4[o+]c32)c(O)c1,2.85% (active)
2,O=C(/C=C/c1ccc(Cl)cc1)c1ccc(-n2cc(CN3CCN(c4cc5c(cc4F)c(=O)c(C(=O)O)cn5C4CC4)CC3)nn2)cc1,82.2%
3,CC/C(=C(/c1ccc(Cl)cc1)c1ccc(OCCN2CCCC2)cc1)c1ccccc1,60.2%
4,CCCn1cnc2c(c1=N)C(c1ccc(Cl)cc1)c1sc3c(F)cccc3c1O2 (stereo not given),77.7%
5,COC1=C(OC)C(=O)C(CCCCCCCCCCO)=C(C)C1=O,-51% (active)
6,CO[C@H]1CC(c2ccc[nH]2)=N[C@]12O[C@@H](C)C[C@@H]1CCCCCCCc3ccc([nH]3)[C@H]12,15.2%
7,O=C1NCCS(=O)(=O)/C1=C\C=C\c1cccc(C(F)(F)F)c1,18.2%
8,CCOC(=O)/C(=C\c1ccccc1Cl)P(=O)(OCC)OCC,45.1%
9,CC(C)(C)n1cc(-c2ccnc(NCCNS(=O)(=O)c3ccc(Br)cc3)c2)c(-c2cccc(O)c2)n1,28.1%
10,Nc1nc(=O)n([C@H]2CC=C(CO)O2)cc1F,97.8%
11,CCCCC/C=C/CCC(=O)N[C@H]1[C@H](Oc2c3cc4cc2Oc2ccc(cc2Cl)[C@@H](O[C@@H]2O[C@H](CO)[C@@H](O)[C@H](O)[C@H]2NC(C)=O)[C@@H]2NC(=O)[C@H](NC(=O)[C@@H]4NC(=O)[C@H]4NC(=O)[C@@H](Cc5ccc(c(Cl)c5)O3)NC(=O)[C@@H](N)c3ccc(O)c(c3)Oc3cc(O)cc4c3)c3ccc(O)c(c3)-c3c(O[C@H]4O[C@H](CO)[C@@H](O)[C@H](O)[C@@H]4O)cc(O)cc3[C@H](C(=O)O)NC2=O)O[C@H](CO)[C@H](O)[C@@H]1O,100%
12,CCN1C(=O)N(CC)C2C1NN=c1s/c(=C\c3ccc([N+](=O)[O-])cc3)c(=O)n12 (stereo not given),-23.4% (active)
13,C=CCOC(=O)C1=C(C)N(CC)C(=O)N(CC)C1c1c(Cl)n(C)c2ccccc12 (stereo not given),89.1%
14,O=C(NS(=O)(=O)c1ccccc1)n1cc(-c2ccncc2)c(-c2cc(O)cc(Cl)c2)n1,66.6%
15,Cn1ncc(CC(=O)O)c1-n1nnc2cc(Cl)ccc2c1=O,92.7%
16,O=c1oc2ccccc2cc1-c1nn(-c2ccccc2)cc1/C=N/Nc1nc(-c2ccccc2)c(N=Nc2ccccc2)s1,-27.8% (active)
17,CC(=O)c1c(/C=C/c2ccc(C)cc2)c2ccccc2[nH]c1=O,96.1%
18,CN(C)c1ccc(/C=N/NC(=O)CSc2nc3sc4c(c3c(=O)n2-c2ccccc2)CCCCC4)cc1,33.2%
19,CCOC(=O)c1c(C)nc2c(c1N)C(=O)C(=O)N2CCc1ccc(OC)c(OC)c1,41.4%
20,COc1cccc(-c2nn(-c3ccccc3)cc2-c2ccnc(-c3cccnc3)c2)c1,97.7%

row,Compound,growth
1,O=C(Nc1ccc(Cl)cc1)C1=NCCCCN1,72.6%
2,CCCCCCCCCCCCCC[n+]1ccc2c(C)c3c(c(C)c2c1)c1cc(O)ccc1n3CC,-92.6% (active)
3,c1ccc(-c2cn3nc(-c4c[nH]c5ccccc45)sc3n2)cc1,26.5%
4,COC(=O)c1cc(-c2cc(OC)c(OC)c(OC)c2)[nH]c1N/N=C/c1c(Cl)cccc1Cl,-2.15% (active)
5,O=C(N/N=C/c1ccccc1Cl)c1ccccc1Nc1ccnc(C(F)(F)F)c1,14.6%
6,O=C(O)COc1ccc(F)cc1,108%
7,COc1ccc(NC(=O)c2ccc(Cl)cc2Cl)cc1,88.3%
8,CCOC(=O)/C(=C/c1ccc([N+](=O)[O-])cc1)C(=O)c1ccccc1,28.1%
9,C=CCn1c(SCC(=O)Nc2ccc(C(=O)/C=C/c3ccc(Cl)cc3)cc2)nnc1-c1ccc(Cl)c(Cl)c1,37.9%
10,CC(C)n1nc(-c2ccc3oc(N)nc3c2)c2c(N)ncnc21,-13.5% (active)
11,O=C(Oc1ccccc1)c1cc(O)c(O)c(O)c1,53.3%
12,COc1cc(-c2c(-c3ccccc3)c[nH]c2C(=O)NCCCO)c(OC)c2c1OCO2,104%
13,O=C(CN1C(=O)c2ccccc2S1(=O)=O)Nc1nc(-c2cc3ccccc3oc2=O)cs1,104%
14,CN1CCN(Cn2nc(-c3cc(Cl)cc(Cl)c3Cl)oc2=S)CC1,88.9%
15,C/C(=C(\c1ccc(OCCCN(C)C)cc1)c1ccc(OC(=O)Cc2ccccc2)cc1)c1ccc(Cl)cc1,57.7%
16,Cc1ccc(C(F)(F)F)cc1N1CCN(C(=O)[C@H]2C[C@H]2c2ccc(C(F)(F)F)nc2)CC1,103%
17,COC(=O)c1cc(-c2ccc(OC)c(OC)c2)[nH]c1N/N=C/c1c(Cl)cccc1Cl,-18.3% (active)
18,CCN1C(=O)N(CC)C2C1NN=c1s/c(=C3\C(=O)N(C)c4ccccc43)c(=O)n12 (stereo not given),-34.4% (active)
19,COc1ccccc1-c1nc2ccc3[nH]ncc3c2c2c1CCCC2,64.4%
20,CN1CCN(Cc2ccc(NC(=O)c3cncc(C#Cc4cnc(N)c5ccc(C#N)cc45)c3)cc2C(F)(F)F)CC1,-74.3% (active)
